# SMN2 splice up – qHTS Assay for Enhancers of SMN2 Splice Variant Expression | actives 2.8% (n = 210,000) | HEK293 SMN2-luciferase splicing reporter, luminescence, 30-36 h | Potency, µM (top dose mostly 46.1 µM), inactives show at the highest dose activity change, positive = activation, usual class: activators | AID 1458, 2008; also: % of control where 0% means no effect; nearly all actives have a fitted effect of over 55% in size
#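 qHTS luciferase splicing reporter: luminescence rises when SMN2 exon 7 is included in transfected HEK293 cells. Compound exposure lasted 30-36 h at 37C, with 4.5 mM final sodium butyrate as control, followed by a ONE-Glo read.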
# FLuc counter – qHTS profiling assay for firefly luciferase inhibitor/activator using purifed enzyme and Km concentrations of substrates (counterscreen for miR-21 project); purified FLuc, Km substrates, luminescence inhibition; Potency, µM (doses to about 57.5 µM), for the others: at the top dose activity change, negative = inhibition, actives largely listed as inhibitors; actives 6.9% (n = 360,000); AID 588342, 2011;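 also: plate controls were vehicle for no effect and reference inhibitor for full effect; nearly all actives have a fitted effect of over 55% in size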
# Target sequence (P08659 whole entry, looked up): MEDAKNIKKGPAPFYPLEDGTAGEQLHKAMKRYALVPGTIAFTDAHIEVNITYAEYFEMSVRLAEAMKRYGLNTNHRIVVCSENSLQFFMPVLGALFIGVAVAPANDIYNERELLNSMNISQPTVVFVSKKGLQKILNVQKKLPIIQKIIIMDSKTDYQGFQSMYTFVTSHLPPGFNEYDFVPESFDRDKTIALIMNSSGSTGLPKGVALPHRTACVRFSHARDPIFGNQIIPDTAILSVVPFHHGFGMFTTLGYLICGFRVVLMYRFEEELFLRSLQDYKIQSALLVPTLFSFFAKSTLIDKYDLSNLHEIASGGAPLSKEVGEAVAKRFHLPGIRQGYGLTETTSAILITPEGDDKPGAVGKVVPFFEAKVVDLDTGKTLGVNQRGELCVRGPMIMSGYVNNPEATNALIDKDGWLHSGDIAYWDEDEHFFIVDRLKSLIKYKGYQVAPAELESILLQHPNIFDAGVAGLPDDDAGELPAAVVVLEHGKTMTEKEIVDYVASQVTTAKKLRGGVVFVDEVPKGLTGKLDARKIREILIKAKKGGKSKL
#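 Biochemical qHTS of compounds, final roughly 60 µM downward over six points, against 10 nM purified firefly luciferase using Km concentrations of substrates (10 uM D-luciferin, 10 uM ATP) in Tris acetate pH 7.5 buffer; luminescence output.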
# NPC1 prom act – qHTS Assay for NPC1 Promoter Activators | Huh7 NPC1 promoter luciferase reporter, 24 h | actives 2.4% (n = 320,000) | Potency, µM (titrated, usually from 9.22 µM), inactives show at the highest dose activation, most hits filed as activators | AID 485313, 2010; also: % of control where 0% means no effect; nearly all actives have a fitted effect of over 60% in size
#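 Stably transfected Huh7 (NPC1 promoter→luciferase), 1500 cells/well in Opti-MEM + 10% FBS, 2 h settle, then compound 24 h at 37 °C. Luminescence after 10 min with Amplite reagent.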
# Rab9 promoter act – qHTS Assay for Rab9 Promoter Activators; Huh7 Rab9 promoter-luciferase reporter, luminescence, 24 h; Potency, µM (top dose mostly 9.22 µM), for the others: at the highest dose activation, negative = inhibition, most hits filed as activators; actives 2.8% (n = 320,000); also: % of control where 0% means no effect; nearly all actives have a fitted effect of over 60% in size
#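 Luciferase signal after 10 min detection reagent at ambient indicates Rab9 promoter upregulation; stably transfected Huh7 cells were treated 24 h with compound in DMSO at 37 °C, 5% CO2.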
# ELG1 genotoxic – qHTS screen for small molecules that induce genotoxicity in human embryonic kidney (HEK293T) cells expressing luciferase-tagged ELG1; actives 1.3% (n = 330,000); AID 504466, 2011; HEK293T ELG1-luciferase reporter, luminescence, 16 h; Potency, µM (titrated, usually from 46 µM), for the others: at the highest dose activity change, positive = activation, hits mostly activators; also: % of control where 0% means no effect; nearly all actives have a fitted effect of over 60% in size
#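 Reporter readout depends on ELG1 protein level, which increases with genetic stress. After 16 hr compound exposure at 37 °C, luciferase activity was quantified using ONE-Glo.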
# ELG1 DNA repair – qHTS screen for small molecules that inhibit ELG1-dependent DNA repair in human embryonic kidney (HEK293T) cells expressing luciferase-tagged ELG1 | Potency, µM (doses to about 46.1 µM), for the others: at the highest dose activity change, negative = inhibition, usual class: inhibitors | HEK293T ELG1-luciferase reporter, luminescence, 16 h; DNA damage induced by 5-fluorouridine | actives 2.3% (n = 330,000); also: % is scaled to controls: 0 for no effect and ±100 for the full control effect; nearly all actives have a fitted effect of over 55% in size
#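 Reporter activity after DNA damage by 5-fluorouridine is monitored. Compound-treated cells incubate 16 hr at 37 °C, then ONE-Glo is added for 30 min before luminescence reading.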
# * marks the source's active call; other numbers are inactive results; ? = inconclusive; nt = not tested or not shown; [ ] = another dose, or the depositor's remark. An excerpt weighted towards active compounds, which were near 9.2% of everything screened. Calls follow the shape of the dose curve; as a rule, active = well fitted curve in the direction sought with a large enough effect; inconclusive = small, poorly fitted or top-dose-only effect, or another doubt; inactive = no such curve, though single readings can be large; an effect the other way counts as inactive or inconclusive. Potency is read from the fitted curve at half-maximal effect.
SMILES,SMN2 splice up,FLuc counter,NPC1 prom act,Rab9 promoter act,ELG1 genotoxic,ELG1 DNA repair
CCC(Sc1nccn1C)C(=O)Nc1ccc(Cl)cn1 (centres undefined),8.7%,0.2%,-1.9%,0.8%,-0.6%,-4.8%
COc1cc(C(C)=O)ccc1OCC(=O)Nc1ccccc1N1CCCCC1,nt,2.8%,-12.0%,0.8%,-43.2%,5.17µM*
Cn1cccc1C(=O)OCc1ccc(F)cc1,nt,?,-3.2%,3.1%,?,11.0%
Cn1cnnc1SCC(=O)Nc1sc2c(c1C#N)CCCCC2,-17.1%,26.9µM*,10.5%,11.2%,7.5%,?
Cc1ccc(Nc2nnc(SCC(=O)c3c(N)n(C4CC4)c(=O)[nH]c3=O)s2)cc1C,nt,0.757µM*,12.3%,2.4%,-1.3%,-22.4%
Cc1ccc(C)c(S(=O)(=O)N2CCN(c3nc(-c4cccnc4)nc4ccccc34)CC2)c1,nt,nt,2.2%,-3.8%,-6.1%,18.3µM*
CC1(C)N=C(N)N=C(N)N1c1cccc(CSc2ccccc2)c1,-22.0%[9.22 µM],nt,nt,nt,nt,nt
COc1cc(-c2nnc(CSc3nnc(Nc4ccc(C(C)C)cc4)s3)o2)cc(OC)c1OC,?,5.36µM*,4.8%,14.5%,0.4%,6.51µM*
CN(CC(=O)Nc1ccc(S(=O)(=O)N2CCCC2)cc1)Cc1c(F)cccc1Cl,-32.3%,-1.4%,-12.0%,-2.2%,-10.0%,?
Cc1nc(C)c(C(=O)N/N=C/c2c[nH]c3ccccc23)s1,11.4%,?,-3.6%,-6.1%,9.1%,?
Cc1cc(C)cc(N2CCn3c2nc2c3c(=O)n(C/C=C/c3ccccc3)c(=O)n2C)c1,nt,-0.2%,nt,nt,nt,nt
CN1CCN(NC(=O)c2cn(-c3ccccc3)nc2-c2cccs2)CC1,-6.3%,?,0.2%,3.3%,1.9%,24.5%
Cc1cc(C(=O)Nc2sc3c(c2C#N)CCCCC3)cs1,11.2µM*,0.953µM*,?,1.12µM*,0.82µM*,?
Nc1ccc2c(c1)C(=O)N(c1cccc3ccccc13)C2=O,nt,-8.5%,1.6%,11.9%,0.6%,-4.1%
COc1cc(/C=C2/NC(=O)NC2=O)ccc1OCC(=O)Nc1ccc(F)cc1,nt,-2.4%,-1.5%,-6.4%,7.7%,7.0%
NC(=O)c1c(NC(=O)c2ccncc2)sc2c1CCCCCC2,nt,12µM*,-5.4%,-0.5%,-4.1%,?
CCOC(=O)CCSc1nc(C)c2cc(OC)ccc2n1,12.5%,13.5µM*,?,?,?,?
COc1ccc(/C=N/N=C2/NC(=O)C(CC(=O)O)S2)cc1OCc1ccccc1Cl (centres undefined),11.1%,-3.0%,-0.8%,-1.1%,-2.1%,-2.7%
C=C(C)C1CC=C(C)/C(=N/NC(=O)c2ccccc2[N+](=O)[O-])C1 (centres undefined),-33.4%,?,-0.9%,-0.3%,-7.4%,?
C#CC(CC)(CC)NC(=O)NC1CCCCC1,nt,-1.9%,-6.8%,8.8%,1.1%,4.5%
CC(=O)c1c(C)[nH]c(C(=O)N2c3ccccc3CC2C)c1C (centres undefined),1.9%,3.9%,-0.1%,8.7%,13.9%,?
Fc1cccc(/C=N/Nc2cc(N3CCOCC3)ncn2)c1,nt,4.78µM*,1.78µM*,2µM*,?,?
CCCCOC(=O)Nc1ccc(S(=O)(=O)Nc2nc(C)cc(C)n2)cc1,nt,-0.9%,0.9%,0.6%,3.3%,0.1%
O=C(O)c1nn(Cc2ncc(-c3cccc(Cl)c3)o2)c(=O)c2ccccc12,nt,-3.8%,0.2%,3.1%,0.6%,5.9%
CC(C)(C)c1ccc(C(=O)N/C(=C\c2cccc([N+](=O)[O-])c2)C(=O)Nc2cccc(C(=O)O)c2)cc1,nt,?,-2.6%,14.0%,5.6%,8.2%
SMILES,SMN2 splice up,FLuc counter,NPC1 prom act,Rab9 promoter act,ELG1 genotoxic,ELG1 DNA repair
COc1ccc(C(=O)Nc2cccc(NC(=O)c3cccs3)c2)cc1,nt,9.53µM*,18.0%,18.6%,0.3%,21.9%
CC(=O)Nc1ccc(Nc2cc(C)c3ccccc3n2)cc1,nt,?,0.8%,10.4%,-5.2%,1.7%
CCOc1cc(/C=N/Nc2nc3ccccc3[nH]2)cc(Br)c1OCC(=O)N(C)C,-82.2%,23.9µM*,-0.4%,-0.4%,-15.1%,23.1µM*
CCCCCCNc1nc(Cl)nc(NC(C)(C)CO)n1,nt,5.5%,0.9%,0.8%,-0.8%,-15.4%
Cc1cccc(OCc2nnc(SCC(=O)N3CCCCC3)o2)c1,nt,-0.4%,2.1%,-2.5%,-2.9%,8.8%
COC(=O)C1SCC2C(=O)N(Cc3ccccc3)CC(=O)N21 (centres undefined),9.4%,-2.5%,-0.2%,-2.0%,-2.4%,2.5%
CN(CCC#N)C(=O)c1cc2c(s1)-c1ccccc1SC2,nt,10.7µM*,2.24µM*,2.51µM*,?,?
COc1ccc(Nc2cc(C(=O)N3CCc4ccccc4C3)c3ccccc3n2)c(OC)c1,-9.5%,15.1µM*,-0.6%,-1.5%,-19.2%,20.6µM*
Cc1ccc(C(=O)O/N=C(\N)Cc2ccc([N+](=O)[O-])cc2)c(Cl)c1,nt,21.3µM*,-3.2%,-1.2%,3.5%,?
CCCCN1CC(=O)N2[C@H]3c4cc(Cl)ccc4OC[C@@H]3[C@H](c3ccccc3)[C@]2(C)C1=O,nt,0.0%,1.1%,-9.6%,-4.0%,18.3µM*
CN(C)C(CNC(=O)c1ccc(C2SCCS2)cc1)c1ccccc1 (centres undefined),nt,16.9µM*,21.7%,12.4%,16.5%,?
O=C(c1cc2cc(Br)ccc2o1)N1CCCC1,26.4%,?,?,?,?,?
COC(=O)c1ccc(COc2ccccc2/C=N/NC(=O)c2cccnc2)cc1,-5.4%,21.3µM*,-2.8%,0.4%,6.2%,?
COc1ccc(-c2cn3c(C)c(C(=O)Nc4cccc(C)n4)sc3n2)cc1,?,12µM*,0.4%,2.4%,-12.0%,?
COc1ccc(-c2cc(=O)c3c(O)cc(O)c(-c4cc(-c5cc(=O)c6c(O)cc(O)cc6o5)ccc4OC)c3o2)cc1,26.3%,nt,nt,nt,nt,nt
Cc1cccc(Nc2nc(-c3ccc(O)cc3O)cs2)n1,nt,13.5µM*,3.16µM*,3.98µM*,?,?
CCOC(=O)c1sc(-c2ccc(C(F)(F)F)cc2)nc1O,nt,?,1.4%,-2.0%,-2.0%,10.5%
COC(=O)c1ccc(/C=C2/SC(=S)N(CCC(=O)NCCCN3CCOCC3)C2=O)cc1,nt,?,-3.2%,-3.7%,0.2%,-11.7%
